Laboratory results: the supplement of paper PMC8728848
This excerpt belongs to a sample that is enriched for the strongest signals.

Columns and labels:
Assay in all cases: glycan array binding signal (z-score within array); higher = stronger binding
Settings in all cases: glycan notation: IUPAC condensed, linker removed
[1] = target: Gal(b1-4)GlcNAc(b1-3)Gal(b1-4)GlcNAc(b1-3)Gal(b1-4)GlcNAc(b1-3)Gal(b1-4)GlcNAc(b1-2)Man(a1-3)[Gal(b1-4)GlcNAc(b1-3)Gal(b1-4)GlcNAc(b1-3)Gal(b1-4)GlcNAc(b1-3)Gal(b1-4)GlcNAc(b1-2)Man(a1-6)]Man(b1-4)GlcNAc(b1-4)GlcNAc
Outline: (§1)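 Glycan array data were curated from 3228 arrays in the Consortium for Functional Glycomics database and kept only where the protein sequence was available. Glycan names were converted to IUPAC-condensed notation, and columns mapping to the same glycan were averaged. The binding signal is a within-array Z-score, averaged across arrays of the same protein sequence at different concentrations or buffers and across linkers. Negative Z-scores can be read as non-binding.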

[2] = target: Gal(b1-4)GlcNAc(b1-3)Gal(b1-4)GlcNAc(b1-3)Gal(b1-4)GlcNAc(b1-3)Gal(b1-4)GlcNAc(b1-2)Man(a1-3)[Gal(b1-4)GlcNAc(b1-3)Gal(b1-4)GlcNAc(b1-3)Gal(b1-4)GlcNAc(b1-3)Gal(b1-4)GlcNAc(b1-2)Man(a1-6)]Man(b1-4)GlcNAc(b1-4)[Fuc(a1-6)]GlcNAc
Outline: as §1

[3] = target: Gal(b1-4)GlcNAc(b1-3)Gal(b1-4)GlcNAc(b1-3)Gal(b1-4)GlcNAc(b1-3)Gal(b1-4)GlcNAc(b1-2)[Gal(b1-4)GlcNAc(b1-3)Gal(b1-4)GlcNAc(b1-3)Gal(b1-4)GlcNAc(b1-3)Gal(b1-4)GlcNAc(b1-6)]Man(a1-6)[Gal(b1-4)GlcNAc(b1-3)Gal(b1-4)GlcNAc(b1-3)Gal(b1-4)GlcNAc(b1-3)Gal(b1-4)GlcNAc(b1-2)Man(a1-3)]Man(b1-4)GlcNAc(b1-4)[Fuc(a1-6)]GlcNAc
Outline: as §1

[4] = target: Gal(b1-4)GlcNAc(b1-3)Gal(b1-4)GlcNAc(b1-3)Gal(b1-4)GlcNAc(b1-3)Gal(b1-4)GlcNAc(b1-3)Gal(b1-4)GlcNAc(b1-2)Man(a1-3)[Gal(b1-4)GlcNAc(b1-3)Gal(b1-4)GlcNAc(b1-3)Gal(b1-4)GlcNAc(b1-3)Gal(b1-4)GlcNAc(b1-3)Gal(b1-4)GlcNAc(b1-2)Man(a1-6)]Man(b1-4)GlcNAc(b1-4)GlcNAc
Outline: as §1

[5] = target: Gal(b1-4)GlcNAc(b1-3)Gal(b1-4)GlcNAc(b1-3)Gal(b1-4)GlcNAc(b1-3)Gal(b1-4)GlcNAc(b1-3)Gal(b1-4)GlcNAc(b1-2)Man(a1-3)[Gal(b1-4)GlcNAc(b1-3)Gal(b1-4)GlcNAc(b1-3)Gal(b1-4)GlcNAc(b1-3)Gal(b1-4)GlcNAc(b1-3)Gal(b1-4)GlcNAc(b1-2)Man(a1-6)]Man(b1-4)GlcNAc(b1-4)[Fuc(a1-6)]GlcNAc
Outline: as §1

[6] = target: Gal(b1-4)GlcNAc(b1-3)Gal(b1-4)GlcNAc(b1-3)Gal(b1-4)GlcNAc(b1-3)Gal(b1-4)GlcNAc(b1-3)Gal(b1-4)GlcNAc(b1-2)[Gal(b1-4)GlcNAc(b1-3)Gal(b1-4)GlcNAc(b1-3)Gal(b1-4)GlcNAc(b1-3)Gal(b1-4)GlcNAc(b1-3)Gal(b1-4)GlcNAc(b1-6)]Man(a1-6)[Gal(b1-4)GlcNAc(b1-3)Gal(b1-4)GlcNAc(b1-3)Gal(b1-4)GlcNAc(b1-3)Gal(b1-4)GlcNAc(b1-3)Gal(b1-4)GlcNAc(b1-2)Man(a1-3)]Man(b1-4)GlcNAc(b1-4)[Fuc(a1-6)]GlcNAc
Outline: as §1

[7] = target: Gal(b1-4)GlcNAc(b1-3)Gal(b1-4)GlcNAc(b1-3)Gal(b1-4)GlcNAc(b1-3)Gal(b1-4)GlcNAc(b1-3)Gal(b1-4)GlcNAc(b1-3)Gal(b1-4)GlcNAc(b1-2)Man(a1-3)[Gal(b1-4)GlcNAc(b1-3)Gal(b1-4)GlcNAc(b1-3)Gal(b1-4)GlcNAc(b1-3)Gal(b1-4)GlcNAc(b1-3)Gal(b1-4)GlcNAc(b1-3)Gal(b1-4)GlcNAc(b1-2)Man(a1-6)]Man(b1-4)GlcNAc(b1-4)GlcNAc
Outline: as §1

[8] = target: Gal6S(b1-4)GlcNAc
Outline: as §1

[9] = target: GalNAc(b1-3)Gal(a1-6)Gal(b1-4)Glc
Outline: as §1

[10] = target: GalNAc3S(b1-4)GlcNAc3S
Outline: as §1

[11] = target: GalNAc4S6S(b1-4)GlcNAc
Outline: as §1

[12] = target: GlcNAc(a1-4)Gal(b1-4)GlcNAc(b1-3)Gal(b1-4)[Fuc(a1-3)]GlcNAc(b1-3)Gal(b1-4)[Fuc(a1-3)]GlcNAc
Outline: as §1

[13] = target: GlcNAc(b1-2)Man(a1-3)[GlcNAc(b1-4)][GlcNAc(b1-2)Man(a1-6)]Man(b1-4)GlcNAc(b1-4)GlcNAc
Outline: as §1

[14] = target: GlcNAc(b1-3)Gal(b1-4)GlcNAc(b1-3)Gal(b1-4)GlcNAc(b1-3)Gal(b1-4)GlcNAc(b1-3)Gal(b1-4)GlcNAc(b1-2)Man(a1-3)[GlcNAc(b1-3)Gal(b1-4)GlcNAc(b1-3)Gal(b1-4)GlcNAc(b1-3)Gal(b1-4)GlcNAc(b1-3)Gal(b1-4)GlcNAc(b1-2)Man(a1-6)]Man(b1-4)GlcNAc(b1-4)GlcNAc
Outline: as §1

[15] = target: GlcNAc(b1-3)Gal(b1-4)GlcNAc(b1-3)Gal(b1-4)GlcNAc(b1-3)Gal(b1-4)GlcNAc(b1-3)Gal(b1-4)GlcNAc(b1-2)Man(a1-3)[GlcNAc(b1-3)Gal(b1-4)GlcNAc(b1-3)Gal(b1-4)GlcNAc(b1-3)Gal(b1-4)GlcNAc(b1-3)Gal(b1-4)GlcNAc(b1-2)Man(a1-6)]Man(b1-4)GlcNAc(b1-4)[Fuc(a1-6)]GlcNAc
Outline: as §1

[16] = target: GlcNAc(b1-3)Man
Outline: as §1

[17] = target: GlcNAc6S(b1-3)Gal(b1-4)GlcNAc
Outline: as §1

[18] = target: Neu5Ac(a2-3)Gal(b1-3)GalNAc(b1-3)Gal(a1-4)Gal(b1-4)Glc
Outline: as §1

[19] = target: Neu5Ac(a2-3)Gal(b1-3)GalNAc(b1-4)[Neu5Ac(a2-8)Neu5Ac(a2-3)]Gal(b1-4)Glc
Outline: as §1

[20] = target: Neu5Ac(a2-3)Gal(b1-3)[Fuc(a1-4)]GlcNAc(b1-3)Gal(b1-3)[Fuc(a1-4)]GlcNAc
Outline: as §1

[21] = target: Neu5Ac(a2-3)Gal(b1-4)GlcNAc(b1-2)Man
Outline: as §1

[22] = target: Neu5Ac(a2-3)Gal(b1-4)GlcNAc(b1-2)[Neu5Ac(a2-3)Gal(b1-4)GlcNAc(b1-4)]Man(a1-3)[GlcNAc(b1-4)][Neu5Ac(a2-3)Gal(b1-4)GlcNAc(b1-4)Man(a1-6)]Man(b1-4)GlcNAc(b1-4)GlcNAc
Outline: as §1

[23] = target: Neu5Ac(a2-3)Gal(b1-4)GlcNAc(b1-3)Gal(b1-4)GlcNAc(b1-6)[Gal(b1-3)]GalNAc
Outline: as §1

[24] = target: Neu5Ac(a2-3)Gal(b1-4)GlcNAc(b1-6)GalNAc
Outline: as §1

[25] = target: Neu5Ac(a2-3)GalNAc(b1-4)GlcNAc
Outline: as §1

[26] = target: Neu5Ac(a2-3)[GalNAc(b1-4)]Gal(b1-4)GlcNAc(b1-3)GalNAc
Outline: as §1

[27] = target: Neu5Ac(a2-6)Gal(b1-4)GlcNAc(b1-3)Gal(b1-4)GlcNAc(b1-3)Gal(b1-4)GlcNAc(b1-2)Man(a1-3)[Neu5Ac(a2-6)Gal(b1-4)GlcNAc(b1-3)Gal(b1-4)GlcNAc(b1-3)Gal(b1-4)GlcNAc(b1-2)Man(a1-6)]GalNAc
Outline: as §1

[28] = target: Neu5Ac(a2-6)Gal(b1-4)GlcNAc(b1-3)Gal(b1-4)GlcNAc(b1-6)[Gal(b1-3)]GalNAc
Outline: as §1

[29] = target: Neu5Ac(a2-8)Neu5Ac(a2-3)Gal(b1-4)Glc
Outline: as §1

B1: LBL-152 (Laetiporus bicolor), B0D650 (protein)
chain: MSNEYNPPLGIAFRLCGLASDRVLFSRVSPSPEVFHHPKSEVYPDQWFVAIPGSGQNAGCYAIKSKNTGKVLFSRMSPDPRVGHIDGDGKYPDNWFKFEAGSGKYAGYFRLRAVASDTVLVSRTSTGTDTQVINYPATSAKYDDQYFTILFDHHHHHH
B1 was tested, and the “glycan array binding signal (z-score)” value [1] was 5.39, the “glycan array binding signal (z-score)” value [2] was 8.72 and the “glycan array binding signal (z-score)” value [3] was 6.24. The “glycan array binding signal (z-score)” value [4] was 10.6, the “glycan array binding signal (z-score)” value [5] was 9.73 and the “glycan array binding signal (z-score)” value [6] was 7.26. The “glycan array binding signal (z-score)” value [7] was 5.94, the “glycan array binding signal (z-score)” value [8] was -0.151 and the “glycan array binding signal (z-score)” value [9] was -0.159. For the same binder, the “glycan array binding signal (z-score)” value [10] was -0.163, the “glycan array binding signal (z-score)” value [11] was -0.15 and the “glycan array binding signal (z-score)” value [12] was -0.147. The “glycan array binding signal (z-score)” value [13] was -0.153, the “glycan array binding signal (z-score)” value [14] was 3.47 and the “glycan array binding signal (z-score)” value [15] was 4.51. For the same binder, the “glycan array binding signal (z-score)” value [16] was -0.156, the “glycan array binding signal (z-score)” value [17] was -0.157 and the “glycan array binding signal (z-score)” value [18] was -0.15. The “glycan array binding signal (z-score)” value [19] was -0.145, the “glycan array binding signal (z-score)” value [20] was -0.147 and the “glycan array binding signal (z-score)” value [21] was -0.149. The “glycan array binding signal (z-score)” value [22] was -0.16, the “glycan array binding signal (z-score)” value [23] was -0.162 and the “glycan array binding signal (z-score)” value [24] was -0.16. The “glycan array binding signal (z-score)” value [25] was -0.153, the “glycan array binding signal (z-score)” value [26] was -0.151 and the “glycan array binding signal (z-score)” value [27] was -0.134. For the same binder, the “glycan array binding signal (z-score)” value [28] was -0.154 and the “glycan array binding signal (z-score)” value [29] was -0.157.
